Consider 17 molecules from PubChem BioAssay (NCI).

SMILES strings stand for the structures. About 83,000 compounds went through this panel and 20% of them were active in at least one assay; those are over-represented in the sample as a whole.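 Growth was measured after 48 h exposure to one concentration of compound in 96-well plates. Values under 10 count as active.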 Values without a mark were called inactive. The source made the active and inactive calls.

Common to all, as to experiment: NCI-60 one-dose screen, 48 h (100 = growth as untreated, 0 = no growth, -100 = all killed)
Conditions in all cases: 10 µM unless noted

Assay [1] relates to SK-MEL-2 melanoma.
Assay [2] concerns EKVX NSCLC.
Assay [3] has as its system SN12C renal.
The test system of assay [4] is UO-31 renal.
Assay [5] deals with TK-10 renal.
The subject of assay [6] is ACHN renal.
Assay [7] relates to CAKI-1 renal.
Assay [8] has as its system A498 renal.
The test system of assay [9] is CCRF-CEM leukemia.
The test system of assay [10] is MOLT-4 leukemia.
Assay [11] concerns OVCAR-8 ovarian.
Assay [12] deals with OVCAR-5 ovarian.
Assay [13] relates to OVCAR-4 ovarian.
The test system of assay [14] is SK-OV-3 ovarian.
For assay [15], the system named is IGROV1 ovarian.
Assay [16] has as its system OVCAR-3 ovarian.
Assay [17] relates to HS 578T breast.
The test system of assay [18] is RPMI-8226 leukemia.
Assay [19] concerns NCI/ADR-RES ovarian.

`COc1nc(N(C)O)nc(N(C)O)n1`: the growth is 70.9% in [1]; 31.2% in assay [2]; 42.5% in [3]; 36.9% in assay [4]; 32.5% in assay [5]; 11.2% in assay [6]. The growth is 36.3% in assay [7]; 76.7% in assay [8]; 14.4% in assay [9]; 35.7% in assay [10]; 27.1% in [11]; 53.6% in assay [12]. Besides, the growth in assay [13] is 33.3%; in assay [14], 32%; in assay [15], 54.7%; in [16] it was 9.27% (active); in assay [17], 87.9%.
On to `N#Cc1c2c(nn(-c3ccccc3)c1=O)C(O)=C([N+](=O)[O-])C(c1ccccc1)C2` (stereo not given), for which the growth in assay [1] was 89%; in [2] it was 83.8%; in [3], 89.7%; in [4], 64%; in assay [5] it was 99.1%; in assay [6], 74.3%. In addition, the growth in assay [7] is 81.9%; in [8] it was 90.7%; in [9], 58%; in assay [10] it was 67.5%; in assay [18], -6.06% (active); in assay [11] it was 81.6%. Further, the growth was 110% in assay [12]; 73.8% in [13]; 50.6% in assay [15]; 76.4% in assay [16]; 91% in [17]; 93.5% in assay [19].
On to `COc1ccc(-c2nc(SCCC(C)C)nc(N/N=C\c3cccc(Cl)c3)c2C#N)cc1`, for which the growth in assay [1] is 98.3%; in assay [2] it was 77.3%; in [3], 41.9%; in assay [4], 48.9%; in assay [5] it was 47.1%; in assay [6], 17.9%. The growth in assay [7] is 61%; in assay [8], 42.5%; in [9], 50%; in assay [10], 74.7%; in assay [11], 57.7%; in assay [12], 84.3%. Also, the growth in [13] is -13.4% (active); in assay [14], 84%; in [15], 76.2%; in assay [16], 38.5%; in assay [17] it was 20.7%; in [19], 79.2%.
Turning to `CCCc1cc2c(=O)c(C(=O)OC)c[nH]c2cc1N(CC)CC`, the growth in assay [1] is 93.9%; in [2], 106%; in [3] it was 94.7%; in assay [4] it was 82.6%; in assay [5] it was 101%; in assay [6], 92.7%. Also, the growth in assay [7] was 94.9%; in [8], 107%; in [9], 88.2%; in [10], 98.2%; in assay [18] it was 82.5%; in [12], 88.8%. In addition, the growth in [13] is 101%; in assay [14] it was 100%; in assay [16] it was 95.3%; in assay [17], 123%; in [19] it was 99%.
In the case of `COc1cc(C2CC(=O)Nc3c2c(C)nn3-c2nc3ccccc3[nH]2)c(OC)c(OC)c1OC` (stereo not given), the growth in assay [1] is 50%; in assay [2], 86.4%; in assay [3] it was 73.9%; in [4] it was 62.3%; in assay [5], 12.5%; in assay [6], 86.6%. The growth in assay [7] was 43.6%; in assay [8], -9.27% (active); in assay [9], 39.6%; in assay [10] it was 20.3%; in assay [18], 55.1%; in assay [12] it was 104%. Moreover, the growth in assay [13] is 73.1%; in assay [14] it was 40%; in assay [15], 76.9%; in [16], 12.2%; in [17] it was 25.5%; in [19], 57.7%.
As to `O=c1[nH]nc(-c2ccccc2)c2c(-c3ccccc3)onc12`, the growth in assay [1] is 30.7%; in assay [2], 25.4%; in assay [3], 56.3%; in assay [4], 16.9%; in assay [5], 62.5%; in assay [6] it was 47.5%. For the same molecule, the growth was 28.7% in assay [7]; 7.76% (active) in assay [8]; 21.3% in [9]; 30.2% in [10]; 19.5% in assay [18]; 54.3% in [11]. Besides, the growth in assay [13] was 64.1%; in [14] it was 15.4%; in assay [15], 13.2%; in assay [16], -15.8% (active); in [19] it was 30.4%.
`CNc1ccc(NC)c2c1C(=O)c1ccccc1C2=O`: the growth in assay [1] was 97.7%; in [2], 94.6%; in assay [3], 80.3%; in assay [4], 77.7%; in [5], 84.9%; in assay [6], 77.7%. The growth is 76.4% in [7]; 94.4% in assay [8]; 84.3% in assay [9]; 92.1% in [10]; 71.5% in assay [11]; 101% in assay [12]. The growth in assay [13] is 68.4%; in assay [14], 67.4%; in assay [15], 69%; in assay [16], 95.4%; in assay [17] it was 98.5%; in [19] it was 88%.
As to `CCCCc1ccc(Nc2ccc(Nc3ccc(CCCC)cc3S(=O)(=O)O)c3c2C(=O)c2ccccc2C3=O)c(S(=O)(=O)O)c1`, the growth in assay [1] is 67.1%; in [2], 83.3%; in assay [3], 91%; in assay [4], 66.5%; in [5] it was 114%; in assay [6], 94.5%. The growth was 95.6% in assay [7]; 119% in [8]; 80.9% in assay [9]; 96.8% in assay [10]; 99.8% in [11]; 97.8% in assay [12]. Further, the growth in assay [13] is 99.9%; in assay [14] it was 91.5%; in assay [15], -16.9% (active); in assay [16] it was 103%; in [17], 102%; in [19] it was 107%.
On to `Cc1ccc2nc(C)c(-c3nnc(SCc4ccc(C#N)cc4)o3)n2c1`, for which the growth in [1] is 101%; in assay [2], 83.8%; in assay [3] it was 92.9%; in assay [4] it was 67%; in assay [5], 120%; in assay [6] it was 88.4%. Also, the growth in assay [7] was 85.3%; in [8], 72%; in assay [9] it was 117%; in assay [10], 101%; in assay [18] it was 93.6%; in assay [11], 108%. The growth in [12] was 107%; in assay [13], 95.8%; in assay [15], 89.5%; in assay [16] it was 109%; in assay [17], 93.2%; in [19], 90.6%.
For the molecule `COc1cc(/C=N/Nc2ncc(-c3cc4cc5c(cc4o3)OCO5)s2)cc(OC)c1OC`, the growth in assay [1] was 79.7%; in [2], 71.4%; in assay [3], 71.2%; in assay [4], 66.8%; in assay [5], 101%; in [6], 74.3%. Moreover, the growth is 64.2% in assay [7]; 75.6% in [8]; 26% in assay [9]; 18.6% in assay [10]; 6.26% (active) in assay [18]; 30% in assay [11]. Besides, the growth was 98.2% in [12]; 68.7% in [13]; 66.7% in assay [15]; 67.2% in assay [16]; 89.6% in assay [17]; 26.3% in assay [19].
For `C(=N\Nc1ncc(-c2cc3cc4c(cc3o2)OCO4)s1)/c1ccco1`, the growth in [1] was 90.8%; in assay [2], 59.3%; in assay [3], 38.9%; in assay [4], -43.4% (active); in [5], 50.7%; in assay [6] it was 11.1%. Further, the growth in assay [7] was 9.09% (active); in assay [8], 71.1%; in assay [9] it was 17.5%; in assay [10] it was 9.91% (active); in assay [18], 30.9%; in assay [11] it was 23.7%. Besides, the growth in assay [12] was 58%; in [13] it was 32.5%; in assay [15] it was 30.2%; in assay [16] it was 8.65% (active); in assay [17], 70.6%; in assay [19], 34.7%.
With `COc1ccccc1N1C(=O)/C(=C/C2=Cc3ccccc3OC2)SC1=S`, the growth in [1] was 110%; in [2] it was 95.3%; in assay [3] it was 97.4%; in assay [4], 88.3%; in assay [5], 84.3%; in assay [6], 96.9%. The growth in assay [7] was 85.2%; in assay [8], 40.7%; in assay [9], 90.5%; in assay [10], 94.6%; in [18], 91.4%; in assay [11], 102%. The growth in assay [13] was 83.2%; in assay [14], 95.2%; in [15] it was 97.2%; in assay [16], 101%; in [17], 94.6%; in assay [19], 109%.
Take `COc1ccc(NC(=O)CSc2nc(C)c(C(C)=O)n2-c2ccc(Cl)cc2)cc1`: the growth was 102% in [1]; 95.5% in [2]; 92.5% in [3]; 102% in [4]; 125% in assay [5]; 99% in assay [6]. Further, the growth in assay [7] is 97.8%; in assay [8], 75.6%; in assay [9] it was 108%; in assay [10], 91%; in [18], 97.3%; in [11], 88.7%. Further, the growth in assay [13] was 85.3%; in assay [15], 95.1%; in assay [16], 100%; in assay [17] it was 90.4%; in [19], 89.4%.
As to `CC(=O)c1nc(Nc2ccc(C)cc2)sc1C`, the growth in assay [1] is 102%; in assay [2], 74.4%; in assay [3], 102%; in assay [4] it was 81.6%; in assay [5] it was 120%; in assay [6] it was 102%. In addition, the growth in assay [7] was 87.9%; in assay [8], 66.2%; in assay [9], 95.6%; in assay [10], 96.1%; in assay [18], 96.2%; in assay [11], 95%. Further, the growth was 110% in assay [13]; 97.8% in assay [14]; 86.9% in [15]; 97.5% in assay [16]; 90.1% in assay [17].
On to `Cn1cc2c(c1)-c1nc(Nc3ccccc3)ncc1CC2`, for which the growth is 73.6% in assay [1]; 54.6% in [2]; 64.8% in assay [3]; 46.2% in assay [4]; 61.9% in assay [5]; 47.8% in assay [6]. Further, the growth was 48.8% in [7]; 6.32% (active) in assay [8]; 61.2% in [9]; 44.6% in [10]; 79.6% in [11]; 60% in assay [12]. The growth in assay [13] was 69.3%; in assay [14] it was 77.6%; in assay [15], 58.6%; in assay [16], 69.5%; in assay [17], 78.4%; in [19] it was 71.6%.
On to `CCCCN(CCCC)CC(C)(C)C(O)c1ccc(OC)c2ccccc12` (stereo not given), for which the growth in assay [1] was 76.7%; in assay [2] it was 44%; in assay [3], 46.7%; in assay [4] it was 34.1%; in [5], 51.4%; in [6] it was 56.5%. For the same molecule, the growth was 23.1% in assay [7]; 59.3% in assay [8]; 50% in [9]; 27.6% in assay [10]; 4.33% (active) in assay [18]; 74.2% in assay [11]. The growth was 56.7% in [13]; 79.1% in assay [14]; -13.4% (active) in assay [15]; -11.9% (active) in assay [16]; 55.7% in assay [17]; 49.3% in assay [19].
Regarding `COc1ccc2c(c1)O/C(=C\c1cccc(OCC(=O)Nc3nc4ccccc4s3)c1)C2=O`, the growth in [1] was 91.8%; in [2], 100%; in assay [3] it was 43.7%; in assay [4] it was -61.3% (active); in assay [5], 132%; in assay [6] it was 98.2%. For the same molecule, the growth in [7] is -88.3% (active); in assay [8], 110%; in [9], -61.4% (active); in assay [10], 18.4%; in [18] it was 53.4%; in assay [11], 5.46% (active). The growth in assay [13] is 81.7%; in [14], 99.1%; in assay [16], 88.6%; in assay [17], 93.8%; in assay [19] it was -60.1% (active).
